Most compounds without a hit are left out; they make up all but 7.2% or so of the library.
Marburg entry inh – inhibitors of Marburg virus binding or cell entry. Marburg virus pseudotyped entry inhibition, cell reporter. Potency, µM (top dose mostly 37.8 µM), hits mostly inhibitors. actives 1.8% (n = 300,000); calls by dose curve; tested in HEK293 cells
Sm TGR inh – blocks Schistosoma mansoni thioredoxin glutathione reductase; purified TGR, DTNB reduction, TNB absorbance 405 nm; Potency, µM (series often up to 114 µM), usual class: inhibitors; actives 3% (n = 360,000); AID 485364; note: nearly all actives have a fitted effect of over 60% in size
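TGR 20 nM + NADPH 100 uM (dispensed conc.), cpd preinc 15 min RT; start with NADPH (500 uM addition) then DTNB (15 mM addition). Kinetic TNB absorbance, 405 nm filter. Four-parameter Hill fit across titration.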
Lassa entry inh – Lassa virus entry inhibition; Lassa virus pseudotype entry inhibition, cell reporter; Potency, µM (highest dose often 37.9 µM), actives largely listed as inhibitors; actives 1.2% (n = 300,000); calls by dose curve; tested in HEK293 cells; note: nearly all actives have a fitted effect of over 50% in size
FMDV antiviral – blocks foot and mouth disease virus. FMDV antiviral cell-based qHTS. Potency, µM (titrated, usually from 57.9 µM), hits mostly inhibitors. actives 1.2% (n = 410,000); calls by dose curve; tested in HEK293T cells; note: read-out not given here; nearly all actives have a fitted effect of over 45% in size
RE007 growth inh – less growth of the S. pombe RE007 Vpr strain; S. pombe RE007 Vpr strain, BacTiter-Glo ATP luminescence, 24 h; Potency, µM (doses to about 92.2 µM), most hits filed as inhibitors; actives 0.21% (n = 360,000); AID 651644; active = well fitted falling curve with a large enough effect; inconclusive = small, poorly fitted or top-dose-only effect; inactive = no such curve, though single readings can be large or run the other way; note: nearly all actives have a fitted effect of over 50% in size
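Fission yeast RE007 carrying one integrated HIV-1 vpr copy, seeded at OD 0.01 in PMG+AL medium with 23 nL pinned compound. Grown 24 h at 30 degrees; viability read by BacTiter-Glo luminescence after 5 min.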
HCV inh – inhibitors of hepatitis C virus infection; Huh7.5.1 HCVcc-Cre infection, luciferase reporter, 44 h; Potency, µM (top dose mostly 41.8 µM), hits mostly inhibitors; actives 3.4% (n = 340,000)
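Infectious HCV cell culture screen: compound-treated cells (1,000/well, pre-plated 4 h) are infected with HCVcc-Cre at roughly 0.5 moi and grown 44 h. Infection is quantified by luciferase signal after 15 min substrate incubation at room temperature.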
Numbers stand for hits; 0 = inactive; ? = inconclusive; - = no result given; [ ] = remark or other dose. Unless noted, calls come from the whole dose curve; as a rule, active = well fitted curve in the direction sought with a large enough effect; inconclusive = small, poorly fitted or top-dose-only effect, or another doubt; inactive = no such curve, though single readings can be large; an effect the other way counts as inactive or inconclusive.

SMILES	Marburg entry inh	Sm TGR inh	Lassa entry inh	FMDV antiviral	RE007 growth inh	HCV inh
COc1ccc(N(CC(=O)Nc2ccc(S(=O)(=O)N3CCOCC3)cc2)S(=O)(=O)c2ccc(F)cc2)cc1	?	0	0	0	0	14µM
Cc1oc(-c2ccccc2NC(=O)C2CCC2)nc1CNC(=O)c1ccccn1	-	-	-	0	-	-
COc1ccc(Cl)cc1NC(=O)CSc1nc(N2CCOCC2)nc(N2CCOCC2)n1	?	0	?	0	0	?
CCn1c(=O)cc(SCC(=O)NCc2ccc(OC)cc2OC)c2ccccc21	0	0	0	0	-	-
COc1ccccc1-c1noc(-c2ccc(NCCc3ccccc3)c([N+](=O)[O-])c2)n1	0	0	0	0	-	-
COc1ccc(N(C(=O)c2snc(C(N)=O)c2N)C(C(=O)NCc2ccc(F)cc2)c2ccc(O)cc2)cc1 (centres undefined)	?	0	2.82µM	0	0	?
CCCCC(=O)Nc1ccc(C)c(S(=O)(=O)N2CCCCCC2)c1	?	0	?	?	0	?
CCOC(=O)C1=NOC2C(=O)N(c3ccc(Cl)cc3Cl)C(=O)C12 (centres undefined)	?	3.5µM	0	0	0	0
Cc1ccc(CNC(=O)c2ccc(-c3nc(CS(=O)(=O)c4ccc(C)cc4)c(C)o3)cc2)cc1	-	0	0	0	-	-
C=C1CCC[C@]2(C)C[C@H]3OC(=O)C(CNC(C)(CO)CO)[C@H]3CC12 (some centres undefined)	?	0	0	0	0	0
Cc1nnc(Sc2nc3ccccc3o2)c2ccccc12	0	32µM	0	?	0	?
CCC(C)Oc1ccc(C(=O)Nc2ccc(CN3CCOCC3)cc2)cc1 (centres undefined)	-	0	-	?	0	25µM
Cn1c(=O)n(CCc2ccccc2)c(=O)c2c1nc1n2CCCN1CCc1ccccc1	?	0	?	?	0	?
Nc1c2c(nc3sc4c(c13)CCCCC4)CCCC2	?	0	?	0	0	22µM
CCOc1ccc(C(=O)N2CCC(C(=O)c3ccc4c(c3)OCCO4)CC2)cc1	0	0	0	0	0	10µM
COc1ccc(C(=O)N2CCc3cc(OC)c(OC)cc3C2c2ccc(OC)c(OC)c2)cc1 (centres undefined)	?	0	5µM	0	0	0
Cc1cc2c3c(c1)C1(C(=O)N3C(C)(C)CC2C)C(C#N)=C(N)Oc2cc(O)ccc21 (centres undefined)	0	0	0	0	0	?
CCOc1ccc(C(=O)NC2C(=O)N3C(C(=O)O)=C(COC(C)=O)CSC23)cc1OCC (centres undefined)	0	22µM	0	0	0	0
OCCCNCc1cc2cc3c(cc2nc1N1CCN(c2cccc(Cl)c2)CC1)OCO3	-	-	-	0	-	-
CCOC(=O)Cc1nn(Cc2nc(-c3ccc(C#N)cc3)cs2)c(=O)c2ccccc12	?	0	?	18µM	0	10µM
COc1ccc(S(=O)(=O)N2CCOCC2)cc1NC(=O)CSc1ncccn1	0	-	0	0	0	0
CCOC(=O)Cn1nnnc1C(C(C)C)N(Cc1cccs1)Cc1cc2cc(C)ccc2[nH]c1=O (centres undefined)	9.2µM	0	?	?	0[3.69 µM]	?
O=C(COC(=O)c1c2c(nc3ccccc13)/C(=C/c1cccc([N+](=O)[O-])c1)CCC2)NC1CCS(=O)(=O)C1 (centres undefined)	?	0	?	?	0	3.55µM
Cc1cccc(Cl)c1NC(=O)N1CCN(c2ccnc3cc(Cl)ccc23)CC1	-	0	-	?	0	?
COc1ccc(N(C(=O)c2snc(C(N)=O)c2N)C(C(=O)NCc2ccccc2)c2ccc(O)cc2)cc1OC (centres undefined)	0	0	-	0	0	0
SMILES	Marburg entry inh	Sm TGR inh	Lassa entry inh	FMDV antiviral	RE007 growth inh	HCV inh
COC(=O)[C@H]1C[C@@]2(O)CN(S(=O)(=O)c3ccc(C)cc3)C[C@@]2(OC(=O)Nc2c(C)noc2C)C[C@H]1C(=O)OC	-	-	-	0	0	-
CCN(CC)CCOCCOC(=O)C1(c2ccccc2)CCCC1	16µM	-	?	0	0[18.4 µM]	0
Cc1ccccc1CS(=O)(=O)c1nnc([C@H](Cc2ccccc2)NC(=O)OC(C)(C)C)o1	?	1.1µM	?	28µM	0	0
COc1ccc(NC(=O)CN(c2ccccc2F)S(=O)(=O)c2ccc(C)cc2)c(OC)c1	-	0	-	0	0	11µM
Cc1nn(Cc2ccccc2)c(C)c1C(=O)OCC(=O)c1cc(C)n(C2CC2)c1C	0	0	15µM	0	0	?
NC(=O)c1ccc[n+](CC(=O)c2ccccc2)c1	?	0	0	0	0	0.562µM
Cc1nc(N2CCN(S(=O)(=O)c3ccccc3C#N)CC2)c2c(-c3ccccc3)csc2n1	-	0	-	?	0	8.9µM
Cc1cc(C(=O)N/N=C/c2ccc([N+](=O)[O-])o2)c(C)o1	-	?	-	?	0	?
CCSc1nnc2c(n1)[nH]c1c(C)cccc12	?	0[11.4 µM]	0	-	?	31.6µM
OC(COC(c1ccc(Cl)cc1)c1ccc(Cl)cc1)CN1CCCC1 (centres undefined)	?	0	?	0	0	5.6µM
Cc1ccc(CNC(=O)Cn2c(=O)n(-c3ccc(C)cc3)c(=O)c3c2c2cc(C)ccc2n3C)cc1	-	0	0	0	-	-
CCOc1ccc(C(C)=O)cc1CSC(=N)N	?	0	0	0	0	0
O=C(CSc1nc(Nc2ccccc2)nc(N2CCOCC2)n1)Nc1cccc([N+](=O)[O-])c1	?	0	?	0	0	?
Nc1nnc(SCC(=O)Nc2sc3c(c2C(=O)c2ccccc2)CCCC3)s1	?	0	0	?	0	?
Cc1cccc(N(Cc2cc(=O)[nH]c3ccccc23)C(=O)CCl)c1	-	?	-	20µM	0	?
CCC(O)CNC(=O)c1cnn(-c2nccc(-c3cc(C)sc3C)n2)c1C1CC1 (centres undefined)	-	-	-	0	-	-
CCc1ccc(Oc2c(C(F)(F)F)oc3c(CN4CCN(C)CC4)c(O)ccc3c2=O)cc1	0	0	0	0	-	-
Cc1[nH]c(N=Nc2ccccc2)nc1N=Nc1ccccc1	?	0	?	0	0	13µM
CCC1(c2cccc(Cl)c2)NC(=O)N(Cc2cc(C(=O)OC)c(C)o2)C1=O (centres undefined)	0	0	0	28µM	0	?
C[C@@H]1CC[C@H]2C(=O)N(CC3CCCCC3)C[C@H](O)CN2[C@@H]1c1ccc(Br)cc1	0	-	-	-	-	-
COCCN1C(=O)NC(CCc2ccccc2)C(C(C)=O)=C1C (centres undefined)	0	-	-	-	-	-
CCN1CCN(c2ccc(S(=O)(=O)N3CCOCC3)cc2NC(=O)/C=C/c2ccc([N+](=O)[O-])cc2)CC1	?	0	0	0	0	25.1µM
CC(=O)Nc1ccc(NC(=O)C2CCC(N3C(=O)C4C5C=CC(C6CC56)C4C3=O)CC2)cc1 (centres undefined)	-	0	-	0	0	?
O=c1c2ccccc2sc2ccc(C#CC3(O)CCCCC3)cc12	-	-	-	44.7µM	?	?
COc1cc2c(cc1NC(=O)CCC(=O)O)oc1ccccc12	0	0	0	0	0	?

Screening results deposited in PubChem by National Center for Advancing Translational Sciences (NCATS).
